# PubChem BioAssay (Tox21)
# Results filed as inconclusive are left out. Entries that show only a call come without a potency. A structure can be active in one record and inactive in another. Active and inactive are the calls of the source. Unless noted, the call rests on the fitted dose curve; in most records, active means well fitted curve in the direction sought with a large enough effect in the repeat runs; inconclusive means weak or mixed curves; inactive means no such curve, though single readings can be large; an effect the other way counts as inactive or inconclusive.
# Key:
# [1] = qHTS assay for small molecule agonists of the p53 signaling pathway (AID 651631; calls by dose curve; further: nearly all actives have a fitted effect of over 15% in size)
# In short: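 HCT-116 cells carrying a stable p53 response element–beta-lactamase reporter were plated, rested 5 h at 37 °C, then exposed to compound in DMSO for 16 h at 37 °C; reporter activity was read as FRET substrate fluorescence after 2 h at room temperature.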
# [2] = qHTS assay for small molecules that induce genotoxicity in human embryonic kidney cells expressing luciferase-tagged ATAD5 (AID 651632); further: nearly all actives have a fitted effect of over 15% in size
# In short: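 HEK293T cells carrying a luciferase reporter tagged to ATAD5 were exposed to compound or DMSO vehicle for 16 hr at 37C, 5% CO2. Amplite was added, and after 30 min at room temperature luciferase activity was read as a marker of ATAD5 induction.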
# [3] = qHTS assay for small molecule agonists of the p53 signaling pathway - cell viability (AID 651633; calls by dose curve; further: series mostly up to about 83 µM; nearly all actives have a fitted effect of over 30% in size)
# In short: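 p53RE-bla cells, seeded at 4,000 per well and rested 5 h at 37 C/5% CO2, received compounds in DMSO for 16 h at 37 C. CellTiter-Glo was then added, and luminescence was read after 30 min at room temperature to gauge cytotoxicity.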
# [4] = qHTS assay for small molecules that induce genotoxicity in human embryonic kidney cells expressing luciferase-tagged ATAD5 - cell viability (AID 651634; calls by dose curve; further: nearly all actives have a fitted effect of over 25% in size)
# In short: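 HEK293T cells expressing luciferase-tagged ATAD5 were exposed to compound or DMSO for 15.5 hr at 37C, 5% CO2. Viability was then read as live-cell protease activity by CellTiter-Fluor fluorescence after 30 min at 37C.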
# [5] = qHTS assay for small molecule disruptors of the mitochondrial membrane potential - cell viability (AID 720634; calls by dose curve;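 further: human HepG2 liver cancer cells; series mostly up to about 83 µM; nearly all actives have a fitted effect of over 20% in size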)
# In short: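 HepG2 cells seeded overnight at 37 C, then exposed to compound or DMSO for 1 hr at 37 C, 5% CO2. m-MPI dye added, then CellTiter-Glo for 30 min at room temperature; viability read as ATP luminescence.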
# [6] = qHTS assay for small molecule disruptors of the mitochondrial membrane potential (AID 720635); further: potency means the concentration at half of the fitted maximal effect
# In short: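 HepG2 cells (2,000/well) attached overnight at 37C, then took compound for 1 hr at 37C, 5% CO2. Mito-MPS dye was added for 30 min; fluorescence was read at 490/535 nm (monomers) and 540/590 nm (aggregates).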
# [7] = qHTS assay to test for compound auto fluorescence at 590 nm (red) in HepG2 cells (AID 720674)
# In short: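 Compound auto-fluorescence is scored relative to Rose Bengal sodium, measured at 540/590 nm in live HepG2 cultures after 1 hr compound contact (37 C, 5% CO2).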
# [8] = qHTS assay to test for compound auto fluorescence at 535 nm (green) in HepG2 cells (AID 720675)
# [9] = qHTS assay to test for compound auto fluorescence at 460 nm (blue) in HEK293 cells (AID 720678)
# In short: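 HEK293, 2,000 cells/well, 10% dialyzed FBS; attach 4-5 hr 37C; pin compound or DMSO; o/n 37C/5% CO2; fluorescence 405/460 nm; triamterene-equivalent units.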
# [10] = qHTS assay to test for compound auto fluorescence at 590 nm (red) in HEK293 cells (AID 720679)
# In short: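 Intensity at 540nm excitation and 590nm emission is reported as Rose Bengal sodium-equivalent autofluorescence. Measurements followed overnight exposure (37C, 5% CO2) of HEK293 cells, 2,000 per well, to 23 nL compound.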
# [11] = qHTS assay to test for compound auto fluorescence at 460 nm (blue) in HEK293 cell free culture (AID 720681)
# In short: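 Test compounds were pinned into cell-free culture medium (DMEM with 10% FBS) and fluorescence was read directly at Ex/Em 405/460 nm. Signals were expressed as fluorescence equivalents of triamterene, with DMSO vehicle as control.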
# [12] = qHTS assay to test for compound auto fluorescence at 535 nm (green) in HEK293 cell free culture (AID 720682)
# In short: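 Read-out: 485/535 nm fluorescence intensity, calibrated against fluorescein. Medium only (DMEM + 10% FBS, no cells); test compound or DMSO vehicle added by pintool before plate reading.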
# [13] = qHTS assay to test for compound auto fluorescence at 590 nm (red) in HEK293 cell free culture (AID 720683)
# In short: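 Tox21 10K library compounds were pinned into cell-free DMEM with 10% FBS and fluorescence was read at excitation 540 nm. Activity is expressed as Rose Bengal sodium equivalency.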
# [14] = qHTS assay to test for compound auto fluorescence at 590 nm (red) in HepG2 cell free culture (AID 720684)
# In short: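 Measured in medium alone (MEM containing 10% FBS) following pintool addition of compound; emission at 590 nm with 540 nm excitation, referenced to Rose Bengal sodium.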
# [15] = qHTS assay to test for compound auto fluorescence at 460 nm (blue) in HepG2 cell free culture (AID 720685)
# In short: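 Compound (23 nL) or DMSO pinned into cell-free MEM with 10% FBS; blue fluorescence read at 405/460 nm excitation/emission, expressed as auto-fluorescence equivalency to triamterene.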
# [16] = qHTS assay to test for compound auto fluorescence at 535 nm (green) in HepG2 cell free culture (AID 720686)
# [17] = qHTS assay to test for compound auto fluorescence at 460 nm (blue) in HepG2 cells (AID 720687)
# In short: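 Cells (2,000/well in MEM with 10% FBS) attached overnight at 37 C, then were exposed to compound or DMSO for 1 hr at 37 C, 5% CO2. Fluorescence read at Ex/Em 405/460 nm, expressed as triamterene-equivalent signal.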
# [18] = biological target: Glucocorticoid receptor (Homo sapiens) (UniProt P04150); assay: qHTS assay to identify small molecule agonists of the glucocorticoid receptor (GR) signaling pathway (AID 720691; active means well fitted activation curve with a large enough effect in the signal ratio in the repeat runs, not every such curve was filed as active; the % refers to the signal ratio)
# Chain of Glucocorticoid receptor (Homo sapiens) (P04150 whole entry, looked up): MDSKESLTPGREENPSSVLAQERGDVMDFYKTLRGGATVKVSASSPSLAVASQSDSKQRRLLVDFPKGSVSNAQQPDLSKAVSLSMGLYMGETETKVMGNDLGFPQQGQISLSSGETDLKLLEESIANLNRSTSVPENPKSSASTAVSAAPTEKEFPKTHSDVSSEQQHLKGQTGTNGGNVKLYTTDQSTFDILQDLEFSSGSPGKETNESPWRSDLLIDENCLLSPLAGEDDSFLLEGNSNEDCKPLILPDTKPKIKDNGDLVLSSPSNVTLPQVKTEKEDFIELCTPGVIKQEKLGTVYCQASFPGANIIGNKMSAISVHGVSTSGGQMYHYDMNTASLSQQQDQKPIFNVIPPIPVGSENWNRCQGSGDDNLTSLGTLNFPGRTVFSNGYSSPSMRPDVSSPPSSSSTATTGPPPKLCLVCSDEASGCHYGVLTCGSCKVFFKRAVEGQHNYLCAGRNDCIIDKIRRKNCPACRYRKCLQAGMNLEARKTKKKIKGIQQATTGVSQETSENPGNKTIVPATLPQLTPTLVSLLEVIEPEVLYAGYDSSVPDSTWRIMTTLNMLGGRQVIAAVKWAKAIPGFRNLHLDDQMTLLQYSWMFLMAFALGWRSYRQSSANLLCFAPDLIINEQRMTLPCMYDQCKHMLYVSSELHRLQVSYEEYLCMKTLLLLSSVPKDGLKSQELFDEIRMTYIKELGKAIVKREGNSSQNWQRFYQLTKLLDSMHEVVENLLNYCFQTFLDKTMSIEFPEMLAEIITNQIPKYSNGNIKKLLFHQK
# In short: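 GR-bla HeLa cells (beta-lactamase reporter under glucocorticoid response element) were plated 4 h at 37 C/5% CO2, given compounds in DMSO, and incubated 18 h at 37 C. LiveBLAzer B/G FRET substrate was added for 2 h at room temperature, then fluorescence intensity read.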
# [19] = qHTS assay to test for compound auto fluorescence at 535 nm (green) in HEK293 cells (AID 720680)
# [20] = biological target: Glucocorticoid receptor (Homo sapiens) (UniProt P04150); assay: qHTS assay to identify small molecule antagonists of the glucocorticoid receptor (GR) signaling pathway (AID 720692; active means well fitted inhibition curve with a large enough effect in the signal ratio in the repeat runs, not every such curve was filed as active; the % refers to the signal ratio)
# In short: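 GR-bla HeLa cells (beta-lactamase reporter under glucocorticoid response element) were pre-plated 4 h at 37 C, treated with compounds plus 5 nM dexamethasone (final) for 18 h, then read by LiveBLAzer B/G FRET fluorescence after 2 h.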
Compound,outcome [1],outcome [2],outcome [3],Potency [4],Potency [5],Potency [6],outcome [7],outcome [8],outcome [9],outcome [10],outcome [11],outcome [12],outcome [13],outcome [14],outcome [15],outcome [16],outcome [17],outcome [18],outcome [19],Potency [20]
O=C1C(c2[nH]c3ccccc3c2O)=Nc2ccccc21,inactive,inactive,inactive,inactive,inactive,4.22 µM (active),inactive,inactive,inactive,inactive,inactive,inactive,inactive,inactive,inactive,inactive,inactive,inactive,–,–
O=C(O)c1ccc(S(=O)(=O)N(Cl)Cl)cc1,inactive,inactive,inactive,inactive,inactive,inactive,inactive,–,inactive,inactive,inactive,inactive,inactive,inactive,inactive,inactive,inactive,inactive,inactive,inactive
CC(O)CC(C)(C)O (stereo not given),inactive,inactive,inactive,inactive,inactive,inactive,inactive,inactive,inactive,inactive,inactive,inactive,inactive,inactive,inactive,inactive,inactive,inactive,–,inactive
COC(=O)CCCC(=O)OC,inactive,inactive,inactive,inactive,–,–,inactive,–,inactive,inactive,inactive,inactive,inactive,inactive,inactive,inactive,inactive,inactive,inactive,inactive
CCCCCC(=O)O,inactive,inactive,inactive,inactive,inactive,inactive,inactive,inactive,inactive,inactive,inactive,inactive,inactive,inactive,inactive,inactive,inactive,–,inactive,–
COCCCN,inactive,inactive,inactive,inactive,inactive,inactive,inactive,–,inactive,inactive,inactive,inactive,inactive,inactive,inactive,inactive,inactive,inactive,inactive,inactive
CC(CCO)CC(C)(C)C (stereo not given),inactive,inactive,inactive,inactive,–,inactive,inactive,inactive,inactive,inactive,inactive,inactive,inactive,inactive,inactive,inactive,inactive,inactive,inactive,inactive
CN/C(=C\[N+](=O)[O-])NCCSCc1csc(CN(C)C)n1,inactive,inactive,inactive,inactive,–,inactive,inactive,inactive,inactive,inactive,inactive,inactive,inactive,inactive,inactive,inactive,inactive,inactive,–,inactive
CCCCCCC=O,inactive,inactive,inactive,inactive,–,–,inactive,inactive,inactive,inactive,inactive,inactive,inactive,inactive,inactive,inactive,inactive,inactive,inactive,inactive
NC(=S)NNC(N)=S,inactive,inactive,inactive,inactive,inactive,inactive,inactive,–,inactive,inactive,inactive,inactive,inactive,inactive,inactive,inactive,inactive,inactive,inactive,inactive
CCNc1ccccc1,inactive,inactive,inactive,inactive,inactive,24.8 µM (active) and inactive,inactive,inactive,inactive,inactive,inactive,inactive,inactive,inactive,inactive,inactive,inactive,–,–,–
CC(C)(C#N)c1cc(Cn2cncn2)cc(C(C)(C)C#N)c1,inactive,inactive,inactive,inactive,inactive,–,inactive,inactive,inactive,inactive,inactive,inactive,inactive,inactive,inactive,inactive,inactive,inactive,–,inactive
O=C(OCC1CCC2OC2C1)C1CCC2OC2C1 (stereo not given),inactive,inactive,inactive,inactive,–,inactive,inactive,inactive,inactive,inactive,inactive,inactive,inactive,inactive,inactive,inactive,inactive,inactive,inactive,inactive
CCOCCOCCOCCO,inactive,inactive,inactive,inactive,inactive,inactive,inactive,inactive,inactive,inactive,inactive,inactive,inactive,inactive,inactive,inactive,inactive,–,–,–
CCCCCCCCCCO,inactive,inactive,inactive,inactive,inactive,inactive,inactive,inactive,inactive,inactive,inactive,inactive,inactive,inactive,inactive,inactive,inactive,inactive,inactive,inactive
COc1ccc([N+](=O)[O-])cc1N,inactive,inactive,inactive,inactive,inactive,48.8 µM (active),inactive,inactive,inactive,inactive,inactive,inactive,inactive,inactive,inactive,inactive,inactive,inactive,inactive,inactive
